These results are taken from PubChem BioAssay AID592 (National Center for Advancing Translational Sciences (NCATS), 2007).

Among all 59,000 compounds or so, fewer than 10 were called active. How the calls were made is not given here. Only a sample is shown.

The nature of the test: qHTS Assay for Spectroscopic Profiling in A647 Spectral Region. The conditions noted are these: Compound fluorescence, A647 channel (570/671 nm), Tris buffer; stronger effect = higher value. The source says:
NIH Molecular Libraries Screening Centers Network [MLSCN] NIH Chemical Genomics Center [NCGC] […] Occasionally, the artifactual effect may originate from the compounds own spectral or other biophysical properties which generally tend to track its assay concentration. Pre-screening/profiling the library with respect to the compounds spectral properties should help one exclude false positives early on. While the most informative fluorescent profiling data set is obtained by performing a full excitation and emission scan of each well by using a monochromator-based plate reader, such an approach is practical only on a very limited scale as scanning each well requires long time. An alternative approach, applied here, is to perform plate reader scans using selected excitation and emission wavelength pairs to generate a multidimensional relational database that correlates compound concentration and the respective relative fluorescence intensity at a given wavelength set. A standard curve of Alexa 647 (A647) present on each plate as six-point concentration series, was used to compute a normalized fluorescence response, termed dye-equivalent concentration, for each compound at each concentration.
NCGC Assay Protocol Summary: Buffer: 100 mM Tris buffer, pH 8.0 Dye standard plate: The wells in columns 1 through 4 of a Kalypsys polypropylene 1536-well compound plate were filled with standard solutions of fluorophore corresponding to the spectral region of interest. Solutions of A647 were placed in the following wells: AC1, AD1: 3 mM, AC2, AD2: 300 uM, AC3, AD3: 30 uM, AC4, AD4: zero (DMSO), AE1, AF1: 3 uM, AE2, AF2: 900 nM, AE3, AF3: 300 nM, AE4, AF4: zero (DMSO). Assay Steps: Six uL of buffer were dispensed to 1536-well Greiner black plates. Compounds and dye standards (23 nL) were transferred via Kalypsys PinTool. The plates were incubated for 15 min at room temperature, and then read on ViewLux (Perkin-Elmer) High-throughput CCD imager using 570 nm and 671 nm excitation and emission filter set. Keywords: NIH Roadmap, MLSCN, MLI, MLSMR, qHTS, NCGC, A647, A-647, Fluorescent Profiling.
In general terms: qHTS replaces the single test concentration by a dilution series.
Take `Cc1ccccc1Nc1nc(N)nc(CN2CCN(c3ccccn3)CC2)n1`: the max dye-equivalent concentration is 44 nM (inactive).
For `COc1ccc(C(c2nnnn2Cc2cccs2)N2CCN(c3ccccc3)CC2)cc1OC` (stereo unspecified), the max dye-equivalent concentration was 11 nM (inactive).
For the compound `COC(=O)CNC(=O)c1ccc2c(c1)S(=O)(=O)c1ccccc1C2=O`, the max dye-equivalent concentration is 6.7 nM (inactive).
Take `O=C(O)c1ccc(C(=O)c2ccccc2C(=O)O)cc1C(=O)O`: the max dye-equivalent concentration is 3.2 nM (inactive).
For the compound `O=C(O)CSCNC(=O)CC12CC3CC(CC(C3)C1)C2`, the max dye-equivalent concentration was 1.2 nM (inactive).
With `COc1cc(C(=O)N(Cc2ccc(N(C)C)cc2)C2CCS(=O)(=O)C2)cc(OC)c1OC` (stereo unspecified) the figure was 8.2 nM (inactive); with `O=S(=O)(/C=C/c1ccccc1)NCCc1ccccn1`, 23 nM (inactive); with `Fc1ccccc1C(c1nnnn1Cc1ccc2c(c1)OCO2)N1CCN(Cc2ccccc2)CC1` (stereo unspecified), 3.5 nM (inactive).
In the case of `Cc1cc(C)nc(SCc2nnc(SCC(=O)OC3CCCCC3)o2)n1`, the max dye-equivalent concentration is 1 nM (inactive).
As to `Cc1csc(NC(=O)C2CCCN2C(=O)OCC(C)C)n1` (stereo unspecified), the max dye-equivalent concentration is 15 nM (inactive).
`N=C(CC(=O)Nc1ccccn1)c1ccccc1`: the max dye-equivalent concentration was 36 nM (inactive).
Under `Cc1oc(C)c(C(=O)NCCCC(=O)O)c1C(=O)NCCCC(=O)O` stands 15 nM (inactive).
Under `Cc1c(O)c(Br)c(C)c(O)c1Br` (tested in a mixture with another compound) stands 36 nM (inactive); under `O=C1c2ccccc2C(=O)N1CCCSc1ccccc1`, 1 nM (inactive).
Under `Cc1ccc(NC(=O)C2CCCN(S(=O)(=O)c3c(C)noc3C)C2)c(C)c1` (stereo unspecified) stands 5.9 nM (inactive); under `CCCNS(=O)(=O)c1ccc(CCC(=O)NCc2cccnc2)cc1`, 46 nM (inactive).
On to `Cn1c(=O)[nH]c(=O)c2c1nc(CN(Cc1ccccc1)Cc1ccccc1)n2CCN1CCOCC1`, for which the max dye-equivalent concentration is 2 nM (inactive).
As for `CCn1c(=O)cc(SCC(=O)NCc2ccc3c(c2)OCO3)c2ccccc21`, the max dye-equivalent concentration was 34 nM (inactive).
With `CCc1cc2c(=O)c(-c3ccon3)c(N)oc2cc1OC` the figure was 23 nM (inactive); with `N#Cc1cccc(NC(=O)CCC2CCCC2)c1`, 1 nM (inactive).
Under `Cc1nnc(SCc2ccc(C(=O)c3ccc(Cl)cc3)o2)n1-c1ccccc1` stands 1.7 nM (inactive); under `Cn1c2ccccc2c2c(C(=O)N3CCN(c4ccc(F)cc4)CC3)cn(C3CCCC3)c(=O)c21`, 2.8 nM (inactive).
With `CCn1c(Cc2ccccc2)nnc1SCc1nc2ccccc2c(=O)[nH]1` the figure was 3.7 nM (inactive); with `CCCOc1ccc(-c2nc(N)n[nH]2)cc1`, 1 nM (inactive); with `Cc1nnc(SCC(=O)N2CCc3ccccc32)n1-c1ccccc1`, 30 nM (inactive).
Turning to `O=C(Nc1c[nH]c(=O)[nH]c1=O)Oc1ccccc1`, the max dye-equivalent concentration is 1 nM (inactive).
Under `COC(=O)c1c(NC(=O)CSc2nncs2)sc2c1CCCCC2` stands 57 nM (inactive); under `CCCCN(CCCC)C(=O)CCS(=O)(=O)c1ccc2c(c1)n(C)c(=O)c(=O)n2C`, 16 nM (inactive).
Under `COc1cc(NS(=O)(=O)c2ccc(NC(C)=O)cc2)cc(OC)c1` stands 2 nM (inactive); under `COc1ccc(S(=O)(=O)N2CCN(c3ncnc4c(-c5ccccc5)nsc34)CC2)cc1`, 45 nM (inactive).
Turning to `C#CCN1C(=O)C(O)(CC(=O)c2cc(OC)ccc2OC)c2ccccc21` (stereo unspecified), the max dye-equivalent concentration was 44 nM (inactive).
Under `COc1ccc2c(c1)C(C)=CC(C)(C)N2C(=O)CNCc1ccc2c(c1)OCO2` stands 27 nM (inactive); under `CN(C)Cc1c(C#N)c2ccccc2n1C`, 1 nM (inactive); under `CN1CCCC(OC(=O)COc2ccc(Br)cc2)C1` (stereo unspecified), 2.1 nM (inactive).
With `Fc1ccc2nc(Nc3nc4c(s3)CCCC4)sc2c1` the figure was 34 nM (inactive); with `Cc1n[nH]c(C)c1S(=O)(=O)N1CCCC(C(=O)NCC2COc3ccccc3O2)C1` (stereo unspecified), 15 nM (inactive); with `CCON=C1C(C)(C)C(C)(C)C(C)(C)C1(C)C`, 1 nM (inactive).
With `CC(C)c1ccc(N2CC(C(=O)Nc3nccs3)CC2=O)cc1` (stereo unspecified) the figure was 1 nM (inactive); with `Cc1nc(NC(=O)CCC(=O)O)sc1C(=O)N(C)C`, 1 nM (inactive).
For `Cc1nc2ncnn2c(C)c1CCC(=O)N1CCN(C(=O)c2ccco2)CC1`, the max dye-equivalent concentration was 1 nM (inactive).
With `CN1CCc2c(sc3c2c(NCc2ccco2)nc2nnnn23)C1` the figure was 1 nM (inactive); with `CCN(C(=O)CSc1ncn[nH]1)c1cccc2ccccc12`, 1 nM (inactive); with `Cc1nn(-c2ccccc2)c2sc(C(=O)N(Cc3ccco3)C(C)C(=O)NC(C)(C)C)cc12` (stereo unspecified), 1 nM (inactive).
With `COc1ccc2c(c1)CCc1c(C(=O)Nc3c(C)n(C)n(-c4ccccc4)c3=O)noc1-2` the figure was 1 nM (inactive); with `Cc1cc2ccccc2n2c(SCC(=O)N3CCN(C(=O)c4ccco4)CC3)nnc12`, 3.8 nM (inactive); with `CCSc1nc2c(c(=O)[nH]1)C(c1cccnc1)C(C(=O)OC(C)C)=C(C)N2` (stereo unspecified), 29 nM (inactive).
